Assay [1] relates to turtle Estrogen Receptor (ERa), gene 101933533. The experiment in a line: ATG_trERa_XSP2: Attagene TRANS-FACTORIAL Multi-Species (XSP2) HepG2 Assay for turtle Estrogen Receptor (ERa) (AID 2283812).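 Note: human HepG2 liver cells transiently expressing turtle ERa-Gal4 chimeric receptor; actives raise reporter signal above DMSO so AC50 reflects agonist activity.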 In outline:
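HepG2 cells transiently transfected with GAL4-UAS reporter units expressing turtle ERa-Gal4 chimera. Reporter mRNA measured after 24 h dosing by RT-PCR, fluorescent labelling and capillary electrophoresis; gain of signal fitted versus DMSO.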

Assay [2] concerns the target chicken Estrogen Receptor (ERa), ESR1 (gene 396099) (UniProt P06212). The experiment in a line: ATG_chERa_XSP2: Attagene TRANS-FACTORIAL Multi-Species (XSP2) HepG2 Assay for chicken Estrogen Receptor (ERa) (AID 2283817).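 Note: actives raise reporter signal above DMSO so AC50 reflects ER activation.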 A digest of the protocol:
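Transient MRTU transfection of HepG2 → 24 h chemical dosing → TriZol RNA, oligo(dT) RT → PCR, 6-FAM primer extension, HpaI digest → CE quantitation of chicken ERa-Gal4-driven reporter mRNA. Positive direction vs DMSO.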

Assay [3] relates to zebrafish Estrogen Receptor (ER2a), gene 317734. The experiment in a line: ATG_zfER2a_XSP2: Attagene TRANS-FACTORIAL Multi-Species (XSP2) HepG2 Assay for zebrafish Estrogen Receptor (ER2a) (AID 2283818).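 Note: hits raise reporter mRNA so AC50 reflects activation of zebrafish ER2a.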 In outline:
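HepG2 cells transiently transfected with GAL4-UAS reporter units and chimeric zebrafish ER2a-Gal4, exposed 24 h; medium contains 3 nM 6-alpha-fluorotestosterone and 1.5 nM norgestrel. Reporter mRNA quantified by RT-PCR, HpaI digestion, capillary electrophoresis; gain versus DMSO.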

Assay [4] deals with chicken Androgen Receptor (AR), gene 422165. The experiment in a line: ATG_chAR_XSP2: Attagene TRANS-FACTORIAL Multi-Species (XSP2) HepG2 Assay for chicken Androgen Receptor (AR) (AID 2283819).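 Note: hits raise reporter mRNA above DMSO so potency is for activation.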 In outline: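 HepG2 cells transiently transfected with chicken AR–GAL4 chimeric reporter constructs, stimulated with 3 nM 6-alpha-fluorotestosterone plus 1.5 nM norgestrel, dosed 24 h. Reporter mRNA quantified by RT-PCR and capillary electrophoresis; gain of signal fitted versus DMSO.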

Assay [5] deals with frog Estrogen Receptor (ER), gene 398734. The experiment in a line: ATG_frER1_XSP2: Attagene TRANS-FACTORIAL Multi-Species (XSP2) HepG2 Assay for frog Estrogen Receptor (ER) (AID 2283821).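 Note: hits raise reporter mRNA above DMSO baseline so potency means agonist or activator.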 In outline: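 Steps: transfect HepG2 with multiple reporter transcription units; treat with chemical for 24 h; isolate RNA, reverse-transcribe, PCR-amplify, label with 6-FAM, digest with HpaI; resolve fragments by capillary electrophoresis. Signal is scored against DMSO.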

The target of assay [6] is Estrogen receptor beta (Homo sapiens) (UniProt Q92731). The experiment in a line: ATG_hERb_XSP2: Attagene TRANS-FACTORIAL Multi-Species (XSP2) HepG2 Assay for human Estrogen Receptor (ERb) (AID 2283813).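 Note: actives raise reporter mRNA above DMSO so AC50 reflects agonist induction.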 In outline:
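HepG2 cells transiently transfected with GAL4-UAS reporter units and chimeric human ERb-Gal4, 24 h exposure. Reporter mRNA quantified by RT-PCR with FAM labelling, HpaI digestion and capillary electrophoresis; gain of signal versus DMSO.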

For assay [7], the target named is GAL4 Transcription Factor (Internal Marker), GAL4 (gene 855828) (UniProt P04386). The experiment in a line: ATG_GAL4_XSP2: Attagene TRANS-FACTORIAL Multi-Species (XSP2) HepG2 Assay for GAL4 Transcription Factor (Internal Marker) (AID 2283814).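 Note: GAL4 reporter mRNA background control in MRTU transfected cells not a receptor target.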 A digest of the protocol:
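HepG2 cells transiently transfected with GAL4-UAS reporter units, stimulated with 3 nM 6-alpha-fluorotestosterone plus 1.5 nM norgestrel, dosed 24 h. Reporter mRNA by RT-PCR/capillary electrophoresis; gain-of-signal fit versus DMSO, background control.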

Assay [8] deals with zebrafish Estrogen Receptor (ER1), esr1 (gene 259252) (UniProt P57717). The experiment in a line: ATG_zfER1_XSP2: Attagene TRANS-FACTORIAL Multi-Species (XSP2) HepG2 Assay for zebrafish Estrogen Receptor (ER1) (AID 2283816). In outline: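 HepG2 cells transiently transfected with a GAL4-UAS reporter and a chimeric zebrafish ER1-Gal4 construct, dosed 24 h. Reporter mRNA quantified by RT-PCR, labelling, HpaI digestion and capillary electrophoresis, relative to DMSO.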

Assay [9] is described as follows: ATG_M_19_XSP2: Attagene TRANS-FACTORIAL Multi-Species (XSP2) HepG2 Assay for M32 Transcription Factor (Internal Marker) (AID 2283822). A digest of the protocol: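 Internal background marker in a multi-species nuclear receptor TRANS panel: transfected HepG2 cells exposed 24 h, with 3 nM 6-alpha-fluorotestosterone and 1.5 nM norgestrel present. Readout is RT-PCR of reporter transcripts resolved by capillary electrophoresis, gain-of-signal versus DMSO.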

The test system of assay [10] is turtle Androgen Receptor (AR), gene 101947425. The experiment in a line: ATG_trAR_XSP2: Attagene TRANS-FACTORIAL Multi-Species (XSP2) HepG2 Assay for turtle Androgen Receptor (AR) (AID 2283815). A digest of the protocol: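 HepG2 cells transiently transfected with GAL4-UAS reporter units for chimeric NR-Gal4 receptors; 24 h dosing in presence of 3 nM 6-alpha-fluorotestosterone and 1.5 nM norgestrel. Reporter mRNA by RT-PCR and capillary electrophoresis, gain of signal versus DMSO.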

Several values for one entry are separate records, joined by “and”; a condition that tells them apart may be missing. Equal entries are not always repeated. Results filed as inconclusive are left out. More than one record can exist for a structure, and the calls need not agree. Activity calls are given as the source filed them. Rule for the calls: active = hit-call score of the fitted dose curve at least 0.9, where 1 is the maximum; inconclusive = response in the unintended direction; inactive = score below 0.9.

Chain of zebrafish Estrogen Receptor (ER1), esr1 (gene 259252) (P57717 whole entry, looked up, the tested form may be a part): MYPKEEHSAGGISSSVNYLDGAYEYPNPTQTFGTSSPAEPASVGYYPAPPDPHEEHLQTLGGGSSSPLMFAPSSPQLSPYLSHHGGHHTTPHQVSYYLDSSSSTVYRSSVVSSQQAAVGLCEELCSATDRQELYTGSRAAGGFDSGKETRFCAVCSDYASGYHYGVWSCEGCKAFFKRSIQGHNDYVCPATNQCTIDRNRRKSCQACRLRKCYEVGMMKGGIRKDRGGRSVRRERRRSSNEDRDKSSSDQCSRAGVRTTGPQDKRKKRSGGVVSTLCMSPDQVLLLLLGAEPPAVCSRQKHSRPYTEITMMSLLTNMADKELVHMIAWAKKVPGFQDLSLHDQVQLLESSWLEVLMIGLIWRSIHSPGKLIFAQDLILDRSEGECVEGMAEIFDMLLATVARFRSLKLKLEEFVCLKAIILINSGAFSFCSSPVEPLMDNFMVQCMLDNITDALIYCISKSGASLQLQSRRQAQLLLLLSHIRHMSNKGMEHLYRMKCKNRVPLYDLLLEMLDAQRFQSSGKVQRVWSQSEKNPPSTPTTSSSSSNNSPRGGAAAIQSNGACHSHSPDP
Chain of chicken Estrogen Receptor (ERa), ESR1 (gene 396099) (P06212 whole entry, looked up, the tested form may be a part): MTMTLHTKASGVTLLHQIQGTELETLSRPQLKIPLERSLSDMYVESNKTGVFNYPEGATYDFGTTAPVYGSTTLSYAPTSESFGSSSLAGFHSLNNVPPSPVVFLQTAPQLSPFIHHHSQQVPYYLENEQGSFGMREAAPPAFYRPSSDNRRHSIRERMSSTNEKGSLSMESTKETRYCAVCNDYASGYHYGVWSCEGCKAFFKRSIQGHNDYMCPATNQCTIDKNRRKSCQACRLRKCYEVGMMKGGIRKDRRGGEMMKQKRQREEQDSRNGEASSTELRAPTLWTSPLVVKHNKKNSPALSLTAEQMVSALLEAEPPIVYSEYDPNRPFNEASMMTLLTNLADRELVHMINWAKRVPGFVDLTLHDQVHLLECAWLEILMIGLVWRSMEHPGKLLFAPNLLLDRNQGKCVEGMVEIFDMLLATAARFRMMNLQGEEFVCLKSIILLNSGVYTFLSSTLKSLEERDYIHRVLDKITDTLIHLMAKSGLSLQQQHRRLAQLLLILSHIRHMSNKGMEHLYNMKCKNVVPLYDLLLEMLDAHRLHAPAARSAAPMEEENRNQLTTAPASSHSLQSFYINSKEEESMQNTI
Chain of GAL4 Transcription Factor (Internal Marker), GAL4 (gene 855828) (P04386 whole entry, looked up, the tested form may be a part): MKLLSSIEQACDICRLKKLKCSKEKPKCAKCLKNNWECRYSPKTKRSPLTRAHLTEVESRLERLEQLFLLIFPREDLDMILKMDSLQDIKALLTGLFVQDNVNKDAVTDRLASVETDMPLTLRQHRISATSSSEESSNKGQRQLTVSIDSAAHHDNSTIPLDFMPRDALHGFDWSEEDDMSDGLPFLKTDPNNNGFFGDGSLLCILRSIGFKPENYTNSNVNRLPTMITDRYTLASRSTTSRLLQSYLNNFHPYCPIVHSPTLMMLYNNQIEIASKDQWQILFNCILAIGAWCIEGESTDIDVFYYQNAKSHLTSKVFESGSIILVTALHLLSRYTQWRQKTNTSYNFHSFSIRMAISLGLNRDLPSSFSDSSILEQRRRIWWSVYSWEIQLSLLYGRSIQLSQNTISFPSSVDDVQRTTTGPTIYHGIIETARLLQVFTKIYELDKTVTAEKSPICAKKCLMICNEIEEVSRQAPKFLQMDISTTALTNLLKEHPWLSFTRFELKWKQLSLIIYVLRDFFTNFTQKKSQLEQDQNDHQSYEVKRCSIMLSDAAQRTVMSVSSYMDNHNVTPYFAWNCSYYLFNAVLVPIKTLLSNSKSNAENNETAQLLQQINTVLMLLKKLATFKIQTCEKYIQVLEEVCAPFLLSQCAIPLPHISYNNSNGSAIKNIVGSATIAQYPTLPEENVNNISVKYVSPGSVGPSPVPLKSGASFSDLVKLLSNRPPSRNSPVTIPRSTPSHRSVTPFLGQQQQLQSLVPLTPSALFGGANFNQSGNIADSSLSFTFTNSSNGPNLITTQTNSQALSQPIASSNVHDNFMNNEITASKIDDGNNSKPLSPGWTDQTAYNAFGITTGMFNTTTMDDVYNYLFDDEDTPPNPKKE
Chain of Estrogen receptor beta (Homo sapiens) (Q92731 whole entry, looked up, the tested form may be a part): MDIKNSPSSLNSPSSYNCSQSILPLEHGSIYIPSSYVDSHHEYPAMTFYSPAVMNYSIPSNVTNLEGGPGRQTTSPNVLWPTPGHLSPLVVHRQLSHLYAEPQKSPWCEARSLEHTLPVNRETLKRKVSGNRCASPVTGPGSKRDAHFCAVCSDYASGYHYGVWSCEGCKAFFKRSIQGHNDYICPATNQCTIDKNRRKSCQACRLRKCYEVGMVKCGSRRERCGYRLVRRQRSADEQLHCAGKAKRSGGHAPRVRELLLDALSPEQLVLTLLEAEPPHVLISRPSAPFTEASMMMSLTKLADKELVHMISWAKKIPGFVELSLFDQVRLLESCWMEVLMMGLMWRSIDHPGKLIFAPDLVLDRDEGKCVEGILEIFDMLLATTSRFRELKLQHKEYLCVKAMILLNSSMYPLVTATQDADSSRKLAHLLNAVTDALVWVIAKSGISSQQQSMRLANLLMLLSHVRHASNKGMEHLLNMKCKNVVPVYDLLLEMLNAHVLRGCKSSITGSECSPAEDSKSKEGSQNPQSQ

Regarding `O=S(=O)(O)C(F)(F)C(F)(F)C(F)(F)C(F)(F)C(F)(F)C(F)(F)C(F)(F)C(F)(F)F`, the compound was classed as inactive in assay [1], in [2], in assay [3], in assay [4] and in assay [5].

For the compound `Oc1ccc(Cl)cc1Cc1ccccc1`, the outcome in [1], in assay [6], in assay [7], in assay [2] and in assay [3] was inactive.

The AC50 is the midpoint of the concentration-response curve, whichever way the signal moves. With `COP(=S)(OC)Oc1ccc([N+](=O)[O-])cc1`, the AC50 in assay [1] is 29.6 µM (active) and 23.1 µM (active); in assay [6], 26.8 µM (active); in assay [2], 27.7 µM (active) and 20.6 µM (active); in [3] it was 26.7 µM (active). Also, the result in assay [6], in assay [7], in [8], in assay [3], in assay [5] and in [9] was inactive.

For the compound `CCCN(CCOc1c(Cl)cc(Cl)cc1Cl)C(=O)n1ccnc1`, the compound was called inactive in assay [1], in assay [6], in assay [8], in [2], in assay [3] and in assay [5].

For the compound `Oc1cc(Cl)ccc1Oc1ccc(Cl)cc1Cl`, the result in assay [1] and in assay [5] was inactive. The AC50 is 15.8 µM (active) in [7], 7.48 µM (active) in assay [2] and 14.1 µM (active) in [3].

For `CCOCN(C(=O)CCl)c1c(C)cccc1CC`, in assay [9], the call was inactive.

Consider `COP(=S)(OC)Oc1ccc(SC)c(C)c1`, for which the half-maximal activity concentration (AC50) in [1] was 5.17 µM (active); in assay [2] it was 27.5 µM (active); in [3], 27.8 µM (active); in assay [5] it was 27.3 µM (active). Besides, the call in [6], in assay [7] and in assay [8] was inactive.

For `CC(C)(C)C(O)/C(=C\c1ccc(Cl)cc1Cl)n1cncn1` (stereo not drawn), the compound was classed as inactive in assay [1], in assay [6], in [8], in assay [2], in assay [3] and in assay [5]. The concentration at half-maximal activity (AC50) in assay [6] was 8.38 µM (active); in assay [2], 16 µM (active).

Consider `O=C(O)C(F)(F)C(F)(F)C(F)(F)C(F)(F)C(F)(F)C(F)(F)C(F)(F)F`, for which the AC50 in [1] is 35.5 µM (active); in assay [6], 38.4 µM (active); in assay [2], 37.9 µM (active); in assay [3], 100 µM (active). In addition, the compound was classed as inactive in [4], in assay [5] and in assay [9].

As for `CCCN(CCC)c1c([N+](=O)[O-])cc(C(F)(F)F)cc1[N+](=O)[O-]`, the compound was classed as inactive in [1], in [7], in assay [8], in [2], in assay [3] and in assay [5]. Also, in assay [9], the result was inactive.

For `O=S1OCC2C(CO1)C1(Cl)C(Cl)=C(Cl)C2(Cl)C1(Cl)Cl` (stereo not drawn), in assay [1], the concentration at half-maximal activity (AC50) was 2.06 µM (active). Besides, the call in assay [8], in [2] and in assay [5] was inactive.

Take `CC1(C)C(C=C(Cl)Cl)C1C(=O)OC(C#N)c1ccc(F)c(Oc2ccccc2)c1` (stereo not drawn): the compound was called inactive in assay [1], in assay [7], in assay [10], in assay [2], in assay [3] and in assay [4]. The result in [5] and in assay [9] was inactive.
